Screens (PubChem)
Rows were chosen to be rich in hits. Some 2.9% of all compounds tested hit in one or more screens of this group.
PAFAH1B2 FP inh – inhibitors of human PAFAH1B2 | P68402 | recombinant PAFAH1B2, FP-rhodamine activity probe, fluorescence polarization | inhibition, % at 3.39 µM | 1.2% of 340,000 active | AID 492953;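 active = inhibition above the mean of all tested compounds plus 3 SD, cut at about 24% in these data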;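 note: 0% = enzyme with DMSO and 100% = wells lacking PAFAH1B2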
pPAFAH inh – pPAFAH (human) enzyme inhibition. Q13093. AID 463082. 1.5% of 330,000 active. inhibition, % at 3.39 µM. recombinant pPAFAH, FP-rhodamine probe fluorescence polarization;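 active = inhibition above the mean inhibition across the screen plus 3 SD, cut at about 25% in these data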;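 note: inhibitors block binding of the rhodamine activity-based probe so polarization drops; 0% = enzyme with DMSO and 100% = wells lacking pPAFAH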
PAFAH2 FP inh – PAFAH2 (human) inhibition; AID 492956; recombinant PAFAH2, FP-rhodamine activity probe, fluorescence polarization; inhibition, % at 3.39 µM; 0.99% of 340,000 active; Q99487;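 active = inhibition above the mean over all tested compounds plus 3 SD, cut at about 30% in these data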;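 note: inhibitors block probe labeling of enzyme so polarization drops; 0% = enzyme with DMSO and 100% = wells lacking PAFAH2 protein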
LYPLA2 inh – LYPLA2 (human) inhibition in PME1 counter-screen | inhibition, % at 5.9 µM | recombinant LYPLA2, FP-Rh probe fluorescence polarization | 0.38% of 320,000 active;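 active = inhibition above the screen-wide mean plus 3 SD, limit set per campaign, cut at about 26% in these data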;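 note: 0% = LYPLA2 with DMSO and 100% = wells lacking LYPLA2 enzyme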
Target sequence (O95372 whole entry, looked up): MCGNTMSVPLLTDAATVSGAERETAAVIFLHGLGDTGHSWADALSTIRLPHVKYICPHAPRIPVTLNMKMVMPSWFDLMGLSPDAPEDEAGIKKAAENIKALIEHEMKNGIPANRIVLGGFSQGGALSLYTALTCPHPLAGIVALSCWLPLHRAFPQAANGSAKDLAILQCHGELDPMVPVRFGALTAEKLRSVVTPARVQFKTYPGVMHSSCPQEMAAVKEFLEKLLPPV
PAFAH1B3 FP inh – PAFAH1B3 (human) inhibition | recombinant PAFAH1B3, FP-rhodamine probe, fluorescence polarization | inhibition, % at 3.39 µM | 0.28% of 340,000 active | AID 492972;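 active = inhibition above the screen-wide average of all tested compounds plus 3 SD, cut at about 25% in these data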;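 note: 0% = enzyme with DMSO only and 100% = wells lacking PAFAH1B3 protein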
Target sequence (Q15102 whole entry, looked up): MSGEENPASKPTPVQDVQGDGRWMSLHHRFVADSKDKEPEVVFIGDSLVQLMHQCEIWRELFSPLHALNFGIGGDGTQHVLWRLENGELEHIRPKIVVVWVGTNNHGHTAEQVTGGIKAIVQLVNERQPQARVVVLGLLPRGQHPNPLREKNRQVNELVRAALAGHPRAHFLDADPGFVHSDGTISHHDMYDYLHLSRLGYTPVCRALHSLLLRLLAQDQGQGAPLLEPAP
LYPLA1 inh – LYPLA1 (human) inhibition in PME1 counter-screen; O75608; recombinant LYPLA1, FP-Rh probe fluorescence polarization; inhibition, % at 5.9 µM; 0.16% of 320,000 active; AID 2174;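 active = inhibition above the mean of all tested compounds plus 3 SD, set per campaign, cut at about 14% in these data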;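 note: inhibitors block serine hydrolase probe labeling of LYPLA1 so polarization falls; 0% = enzyme with DMSO and 100% = wells lacking LYPLA1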
Target sequence (O75608 whole entry, looked up): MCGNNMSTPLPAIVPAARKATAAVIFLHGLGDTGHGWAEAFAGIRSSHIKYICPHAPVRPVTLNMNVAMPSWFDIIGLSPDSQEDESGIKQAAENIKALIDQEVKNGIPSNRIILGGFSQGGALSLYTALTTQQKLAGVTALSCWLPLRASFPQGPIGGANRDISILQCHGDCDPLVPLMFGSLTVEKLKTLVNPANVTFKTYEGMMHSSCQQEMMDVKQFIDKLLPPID
LYPLA2 confirm – counter-screen for PME1 inhibitors: confirmation of human LYPLA2 inhibitors; shares compounds with LYPLA2 inh; recombinant LYPLA2, FP-Rh probe fluorescence polarization; inhibition, % at 5.9 µM; 72% of 1,100 active; AID 2232;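 active = mean inhibition across replicates above the hit cutoff set in the primary screen, cut at about 26% in these data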;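 note: blocked labeling of the enzyme by serine hydrolase FP-Rh probe lowers polarization; 0% = enzyme with DMSO and 100% = wells lacking LYPLA2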
LYPLA2 ABPP – LYPLA2 (human) inhibition, late stage results | shares compounds with LYPLA2 inh | rhLYPLA2 in mouse brain proteome, gel ABPP FP-Rh | inhibition, % at 20 µM | 30% of 150 active | AID 652029;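 active = inhibition of LYPLA2 enzyme probe labeling above about 50%, limit read from the data; inactive = inhibition below that limit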;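 note: loss of FP-Rh probe labeling of the LYPLA2 gel band measured as band density; 0% = DMSO only control band and 100% = blank gel background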
Active calls of the source: *.

Screening Nc1cc(Cl)ccc1Oc1ccc2ccccc2c1 returned PAFAH1B2 FP inh -0.9, pPAFAH inh 15.8, PAFAH2 FP inh 3.8, LYPLA2 inh 28.3*, PAFAH1B3 FP inh -0.9, LYPLA1 inh 2.9 and LYPLA2 confirm 13.2.
`O=C(OCCOc1cccc(Cl)c1)c1cc(S(=O)(=O)N2CCCCC2)ccc1N1CCOCC1` gave PAFAH1B2 FP inh 0.2, pPAFAH inh 17.0, PAFAH2 FP inh 5.3, LYPLA2 inh 52.8*, PAFAH1B3 FP inh 0.1, LYPLA1 inh 12.5 and LYPLA2 confirm 58.2*.
Screening CC(=O)c1ccc(N2CCN(C(=O)C3CCN(S(=O)(=O)c4ccc5c(c4)CC(C)N5C(C)=O)CC3)CC2)cc1 (stereo unspecified) returned PAFAH1B2 FP inh -0.1, pPAFAH inh 3.8, PAFAH2 FP inh 6.3, LYPLA2 inh 73.9*, PAFAH1B3 FP inh 4.1, LYPLA1 inh 1.3, LYPLA2 confirm 72.7* and LYPLA2 ABPP 64.0*.
For COc1ccc(N2CCN(C(=O)C3CCN(S(=O)(=O)c4ccc(F)cc4)CC3)CC2)cc1 the results were PAFAH1B2 FP inh 2.0, pPAFAH inh 6.2, PAFAH2 FP inh 6.6, LYPLA2 inh 41.5*, PAFAH1B3 FP inh 1.6, LYPLA1 inh 0.9 and LYPLA2 confirm 44.6*.
For Cn1c(-c2ccc(F)cc2)cnc1NCc1cc2c(cc1[N+](=O)[O-])OCO2 the results were PAFAH1B2 FP inh 5.7, pPAFAH inh 15.9, PAFAH2 FP inh 4.5, LYPLA2 inh 41.5*, PAFAH1B3 FP inh 3.6, LYPLA1 inh 3.3 and LYPLA2 confirm 44.2*.
CC1CCCC(NC(=O)COC(=O)Cc2c[nH]c3ccccc23)C1C (stereo unspecified) was read as PAFAH1B2 FP inh 7.8, pPAFAH inh 15.4, PAFAH2 FP inh 15.3, LYPLA2 inh -2.6, PAFAH1B3 FP inh 3.6 and LYPLA1 inh 0.3.
For CN(C)c1nc(N/N=C/c2ccccc2O)nc(Nc2ccc(F)cc2)n1 the results were PAFAH1B2 FP inh 4.2, pPAFAH inh 2.0, PAFAH2 FP inh -4.7, LYPLA2 inh -11.0, PAFAH1B3 FP inh 7.0 and LYPLA1 inh -16.0.
O=C(NCc1ccco1)c1ccc2[nH]c(=O)c(=O)[nH]c2c1 was read as PAFAH1B2 FP inh 4.2, pPAFAH inh 5.4, PAFAH2 FP inh 1.3, LYPLA2 inh 27.9*, PAFAH1B3 FP inh 5.9, LYPLA1 inh 5.6 and LYPLA2 confirm -0.4.
`Cc1ccc2nc(-c3ccc(NC(=O)COC(=O)c4ccco4)cc3)sc2c1` gave PAFAH1B2 FP inh -5.5, pPAFAH inh -2.2, PAFAH2 FP inh 15.9, LYPLA2 inh -16.2, PAFAH1B3 FP inh -12.0 and LYPLA1 inh -9.4.
Screening Cn1c(-c2ccc(Cl)cc2)cnc1NCc1cc2c(cc1[N+](=O)[O-])OCO2 returned PAFAH1B2 FP inh 5.3, pPAFAH inh 20.5, PAFAH2 FP inh 5.4, LYPLA2 inh 50.7*, PAFAH1B3 FP inh 4.5, LYPLA1 inh -0.4 and LYPLA2 confirm 48.8*.
Cc1ccc(C)c(NC(=O)Cc2csc(-c3ccccc3)n2)c1 was read as PAFAH1B2 FP inh 3.7, pPAFAH inh -1.7, PAFAH2 FP inh -1.4, LYPLA2 inh 0.9, PAFAH1B3 FP inh 15.7 and LYPLA1 inh 0.7.
For Cc1cc(C)c(C#N)c(SCc2[nH]nc3c2C(c2ccc(F)cc2)C(C#N)=C(N)O3)n1 (stereo unspecified) the results were PAFAH1B2 FP inh 1.1, pPAFAH inh 2.1, PAFAH2 FP inh -6.6, LYPLA2 inh 39.8*, PAFAH1B3 FP inh -3.6, LYPLA1 inh -2.1 and LYPLA2 confirm 36.2*.
For COc1ccc(Oc2coc3cc(OC(=O)c4cccs4)ccc3c2=O)cc1 the results were PAFAH1B2 FP inh 5.5, pPAFAH inh 0.6, PAFAH2 FP inh 6.8, LYPLA2 inh 40.5*, PAFAH1B3 FP inh 2.7, LYPLA1 inh 4.1 and LYPLA2 confirm 46.4*.
Screening Cc1ccc2oc(=O)n(CC(=O)OCCC(C)C)c2c1 returned PAFAH1B2 FP inh 3.4, pPAFAH inh -0.2, PAFAH2 FP inh -7.6, LYPLA2 inh 1.5, PAFAH1B3 FP inh 4.1 and LYPLA1 inh -1.1.
`O=C(O)c1ccc(CN2C(=O)c3ccc(Oc4ccc([N+](=O)[O-])cc4)cc3C2=O)cc1` gave PAFAH1B2 FP inh 2.6, pPAFAH inh 3.3, PAFAH2 FP inh 6.7, LYPLA2 inh 59.4*, PAFAH1B3 FP inh 4.0, LYPLA1 inh -4.9, LYPLA2 confirm 66.3* and LYPLA2 ABPP 59.0*.
COC(=O)CC1=C(C(=O)OC)C(c2cccc(OCC(N)=O)c2)C(C#N)=C(N)O1 (stereo unspecified) was read as PAFAH1B2 FP inh 6.1, pPAFAH inh 9.4, PAFAH2 FP inh -0.4, LYPLA2 inh -1.6, PAFAH1B3 FP inh 7.3 and LYPLA1 inh 0.2.
Screening Cc1cc(NC(=O)c2cnn3c(C(F)F)cc(-c4ccccc4)nc23)no1 returned PAFAH1B2 FP inh 4.3, pPAFAH inh -0.9, PAFAH2 FP inh 1.9, LYPLA2 inh 11.7, PAFAH1B3 FP inh 4.0 and LYPLA1 inh -0.4.
`NC(=O)c1cc(Br)cc(C2CCCCC2)c1O` gave PAFAH1B2 FP inh 5.8, pPAFAH inh 7.9, PAFAH2 FP inh -3.8, LYPLA2 inh -2.5, PAFAH1B3 FP inh -2.2 and LYPLA1 inh -3.5.
Cc1ccccc1NC(=O)CC(C)S(=O)(=O)c1ccc2c(c1)NC(=O)CO2 (stereo unspecified) was read as PAFAH1B2 FP inh 1.7, pPAFAH inh -0.5, PAFAH2 FP inh -1.2, LYPLA2 inh 1.6, PAFAH1B3 FP inh 8.4 and LYPLA1 inh 2.7.
COc1ccc(N2CCN(C(=O)c3ccc(CNc4c(N5CCOCC5)c(=O)c4=O)cc3)CC2)cc1 was read as PAFAH1B2 FP inh -5.0, pPAFAH inh -4.5, PAFAH2 FP inh 3.3, LYPLA2 inh 51.5*, PAFAH1B3 FP inh -2.9, LYPLA1 inh 1.4, LYPLA2 confirm 58.0* and LYPLA2 ABPP 35.0.
For Cc1ccc(S(=O)(=O)N2CCCOC2CNC(=O)C(=O)NCc2cccs2)cc1 (stereo unspecified) the results were PAFAH1B2 FP inh 4.1, pPAFAH inh 3.3, PAFAH2 FP inh -0.8, LYPLA2 inh -0.2, PAFAH1B3 FP inh 9.5 and LYPLA1 inh -2.5.
O=C(O)CN1C(=O)/C(=C\c2cccc(OCc3ccc(Cl)cc3)c2)SC1=S was read as PAFAH1B2 FP inh 62.2*, pPAFAH inh -0.2, PAFAH2 FP inh 5.2, LYPLA2 inh 27.9*, PAFAH1B3 FP inh 10.9, LYPLA1 inh -2.6 and LYPLA2 confirm 27.1*.
Screening CCCCCn1c(=NC(=O)c2cccnc2)c(C#N)cc2c(=O)n3cccc(C)c3nc21 returned PAFAH1B2 FP inh -0.6, pPAFAH inh 1.8, PAFAH2 FP inh -0.1, LYPLA2 inh 4.7, PAFAH1B3 FP inh -2.9 and LYPLA1 inh 2.4.
